# Measurements from article PMC4552634, “A New Set of Chemical Starting Points with Plasmodium falciparum Transmission-Blocking Potential for Antimalarial Drug Discovery” (PLoS ONE, 2015).
# Hit rate of the full screen: of about 13,000 compounds, about 3,200 (25%) showed an effect of 50% or more. Some of the results follow.
# System: P. falciparum stage V gametocytes
# Parameters: BacTiter-Glo ATP luminescence viability of purified stage V gametocytes in 384-well plates, per cent inhibition versus DMSO
# Settings: 48 h, 5 µM; inhibitor
row,Compound,% Inhibition
1,CCCCN(Cc1cc(Cl)c(OCC)c(OC)c1)c1ccc(C(O)(C(F)(F)F)C(F)(F)F)cc1 [TCMDC-135622],2.509%
2,FC(F)(F)c1cccc(CCNc2nccc(NCc3ccccc3Cl)n2)c1 [TCMDC-135109],78.4%
3,CCN(CC)/C(=N/C(=N)NCc1ccc(Cl)cc1Cl)NCCCCCCN/C(=N\C(=N)NCc1ccc(Cl)cc1Cl)N(CC)CC [TCMDC-131819],120%
4,Cc1cc(N(C)C)nc(Nc2ccc(NC(=O)CCc3ccccc3)cc2)n1 [TCMDC-124721],2.562%
5,CCCC(CNCc1cccc(C)c1)CNc1cc(=O)c2ccccc2[nH]1 (stereo not shown) [TCMDC-139435],10.27%
6,c1ccc2[nH]c(Nc3ccc(Nc4nc5ccccc5[nH]4)cc3)nc2c1 [TCMDC-131951],-2.479%
7,COc1cccc(Nc2c(C(N)=O)cnc3ccc(-c4ccc([S+](C)[O-])cc4)cc23)c1 (stereo not shown) [TCMDC-135184],93.94%
8,O=S(=O)(NCCN1CCCC1)c1ccc(-c2ccccc2CNC2Cc3ccccc3C2)cc1 [TCMDC-132210],61.07%
9,CCc1nc2c(N)nc(N)nc2nc1-c1ccc(OC)cc1 [TCMDC-132107],7.623%
10,COc1ccc2nccc([C@H](O)CN3CCC(NCc4ccc5c(c4C)OCCO5)CC3)c2n1 [TCMDC-136066],21.32%
11,COc1cc(C(=O)NC2CC(C)(C)NC(C)(C)C2)ccc1-c1cc2cc(Cl)c(Cl)cc2[nH]1 [TCMDC-139693],-5.047%
12,Cc1cc2ncc(C(N)=O)c(Nc3ccc(N4CCOCC4)cc3)c2cc1S(C)(=O)=O.Cl [TCMDC-135825],-8.581%
13,O=C(CCCCCNC(=O)c1ccc(O)c(-c2ccc(Cl)c(Cl)c2)c1)NCCc1ccc(Cl)c(Cl)c1 [TCMDC-140870],6.745%
14,FC(F)(F)c1ccc2[nH]c(-c3ccc(-c4cccc(CNCC5CCCO5)c4)s3)nc2c1.O=C(O)C(F)(F)F (stereo not drawn) [TCMDC-133099],-9.129%
15,CC(=O)Nc1ccc(CN2CCC(CNC(=O)c3cc(-c4cccc(Cl)c4)cs3)C2)cc1 (stereo not drawn) [TCMDC-134457],-3.132%
16,COC(=O)c1ccc2[nH]cc(C3CCN(CCC4CCN(C(=O)/C=C/c5ccc(Cl)c(Cl)c5)CC4)CC3)c2c1 [TCMDC-139787],19.69%
17,O=C(NCCN1CCOCC1)c1csc(C2CCCN(C(=O)c3ccc(O)c(-c4cc(Cl)cc(Cl)c4)c3)C2)n1 (stereo not shown) [TCMDC-140155],11.07%
18,CC(=O)Nc1ccc(C(=O)Nc2cccc(-c3ccc(-c4nc5c(C)cccc5[nH]4)cc3)c2)cn1 [TCMDC-136823],57.24%
19,CC(C)NCc1ccc(-c2ccc(-c3nc4ccc(F)cc4[nH]3)cc2)cc1 [TCMDC-132740],14.26%
20,OC(CNc1ccnc(Nc2cccc(OCCCN3CCOCC3)c2)n1)c1ccccc1 (stereo not shown) [TCMDC-136465],23.11%
21,O=C(c1ccc(-c2cccc(-c3nc4cc(C(F)(F)F)ccc4[nH]3)c2)cc1)N1CCCCC1CN1CCC(O)C1 (stereo not drawn) [TCMDC-132348],-20.7%
22,CCCN(CCC)c1nn2c(=O)c(C(=O)N3CCN(Cc4ccccc4)CC3)cnc2s1 [TCMDC-125272],-5.242%
23,CC(C)(C)N1CCC(N(Cc2ccc(-c3ccc(C(F)(F)F)cc3)cc2)C(=O)Cn2c(CCc3cccc(F)c3F)nc(=O)c3cccnc32)CC1 [TCMDC-136050],107.4%
24,Cc1ccc(O)c(-c2cc(C(=O)Nc3ccc(S(=O)(=O)N4CCCCCC4)cc3)[nH]n2)c1 [TCMDC-125201],-31.36%

row,Compound,% Inhibition
1,O=[N+]([O-])c1ccc(NC(=NC2CCCc3ccccc32)Nc2ccccc2Br)c(O)c1 (stereo not drawn) [TCMDC-139983],-2.666%
2,NC1=NC(c2ccccc2)(c2ccccc2)C(=O)N1Cc1ccccc1Br [TCMDC-136813],-33.84%
3,CCNc1cc(C)nc(Nc2ccc(NC(=O)c3ccccc3)cc2)n1 [TCMDC-124988],-14.46%
4,CCCC1(NC[C@@H](O)[C@H](Cc2ccccc2)NC(=O)c2cc(NCC)cc(N3CCCCS3(=O)=O)c2)CCCCC1 [TCMDC-135262],28.65%
5,COc1cc(Cc2cnc(N)nc2N)cc(OCCCCC2SC(=O)NC2=O)c1OC (stereo not drawn) [TCMDC-137185],-7.728%
6,O=C(Nc1ccnc(N2CC3CC2CN3Cc2cccc(O)c2)c1)c1ccc(F)cc1 (stereo not shown) [TCMDC-134956],-60.26%
7,COc1ccc2nccc([C@@H](O)CN3CCC(NC(=O)Cc4ccc(Br)c5ccccc45)CC3)c2c1 [TCMDC-141168],-21.28%
8,CN1CCN(Cc2cccc(-c3ccc4c(Nc5cc(O)c(Cl)cc5F)ccnc4c3)c2)CC1 [TCMDC-138430],33.23%
9,CCN(CC)C(=NC(=N)NCc1ccc(Cl)cc1)NCCCCCCNC(=NC(=N)NCc1ccc(Cl)cc1)N(CC)CC [TCMDC-131817],120%
10,Clc1cc(Cl)cc(Nc2ccnc(Nc3cc(Cl)cc(Cl)c3)n2)c1 [TCMDC-134277],-19.19%
11,CC(C)CC1c2[nH]c3ccccc3c2CCN1C(=O)CCc1ccccc1 (stereo not shown) [TCMDC-123996],-45.79%
12,CC(C)c1sc(N2CCN(C)CC2)nc1C(=O)Nc1cccc2c1CCCC2 [TCMDC-134303],-19.32%
13,COc1ccc(NCc2cccc(-c3cccc(CNCCc4ccccc4)c3)c2)cc1 [TCMDC-140485],-4.016%
14,Cc1ccc(CN2CCN(CC(O)COc3ccc4c(c3)CCC4)CC2)cc1 (stereo not shown) [TCMDC-141429],-18.62%
15,O=C(Nc1cccc(CN2CCCN(Cc3ccc(F)cc3)CC2)c1)c1cc2ccccc2s1 [TCMDC-141876],71.77%
16,O=C(Nc1cccc(CN2CCN(Cc3ccc(O)cc3)CC2)c1)c1ccc(-c2ccccc2)cc1 [TCMDC-141886],12.46%
17,CCC(=O)Nc1cc(=O)[nH]c2nc(-c3ccc(Cl)cc3)nn12 [TCMDC-125473],-75.71%
18,COc1ccc2c(NN=Cc3ccccn3)ccnc2c1 [TCMDC-142028],-6.659%
19,N#Cc1cc(C(=O)c2cc(Br)ccc2O)cn(C2CCCCC2)c1=O [TCMDC-123629],-45.84%
20,CN(C)CCOc1cc(NC(=O)Nc2ccc(Cl)cc2C(F)(F)F)ccc1I [TCMDC-139125],-26.77%
21,COc1cccc(-c2nn(C)c3sc(C(=O)NCCN4CCN(c5ccccc5F)CC4)cc23)c1 [TCMDC-123585],-24.43%
22,CCCCN(CCCC)CCNC(=O)c1ccc(-c2nc3ccc(Cl)cc3[nH]2)c(OCC)c1 [TCMDC-140909],-44.96%
23,CC1CN(c2cnn(C/C=C/c3ccc(NC(=O)c4ccc(Cl)cc4)cc3)c(=O)c2Cl)CC(C)N1 (stereo not drawn) [TCMDC-132469],77.2%
24,CCOc1ccccc1NC(=O)Nc1ccc2c(c1)CCN(C1CCC1)CC2 [TCMDC-135951],31.77%

row,Compound,% Inhibition
1,O=C(Nc1ccc(F)c(C(F)(F)F)c1)N[C@H]1CCN(CCCCCNC(=O)C2CC2c2ccc(Cl)c(Cl)c2)C1 (stereo partly drawn) [TCMDC-136270],88.79%
2,COCCn1c(C)cc(C(=O)CN2C(=O)NC(C)(c3ccc(C(C)(C)C)cc3)C2=O)c1C (stereo not shown) [TCMDC-125434],51.6%
3,CCc1ccc(NC(=O)c2ccc(CN3CCCN(Cc4cccc(C)c4)CC3)cc2)cc1 [TCMDC-136440],-10.99%
4,CN1CCN(c2ccc(Nc3ncc(Cl)c(Nc4cccnc4C(N)=O)n3)cc2)CC1 [TCMDC-134164],-84.83%
5,COc1ccc2nccc(N(C)CC3(O)CCC(NCc4cc5c(cn4)OCCO5)CC3)c2n1 (stereo not shown) [TCMDC-134497],30.63%
6,CC(C)c1ccc(O)cc1Nc1ccnc2ccc(C(F)(F)F)cc12 [TCMDC-138278],-32.37%
7,Cc1ccc(-c2ccc3c(c2)C=C(C(=O)NC2CCN(CCNC(=O)c4cccc(C(F)(F)F)c4)CC2)CCC3)cc1 [TCMDC-141948],-9.898%
8,CCCCCCC(N)c1ccc(OCCCOc2ccc(C(N)CCCCCC)cc2)cc1 (stereo not shown) [TCMDC-137621],121.4%
9,CCN1CCN(c2cc(C)c3cc(NC(=O)c4ccc(C(C)(C)C)cc4)ccc3n2)CC1 [TCMDC-125579],-38.88%
10,CNC(=O)C1Cc2c([nH]c3ccc(Br)cc23)C2(CCN(CCc3ccccc3)CC2)N1 (stereo not shown) [TCMDC-141185],-21.04%
11,Oc1ccc(CCNc2nc(NCc3cccc(OCc4cccc(F)c4)c3)nc(N3CCNCC3)n2)cc1 [TCMDC-133812],-36.91%
12,O=S(=O)(NCCN1CCCC1)c1ccc(-c2ccc(CNCc3ccc(F)cc3)cc2)s1 [TCMDC-132284],66.59%
13,CCNc1cc(C(=O)N[C@@H](Cc2cccc(Cl)c2)[C@H](O)CNC(C)CCCC(C)C)cc(N2CCCCS2(=O)=O)c1 (stereo partly drawn) [TCMDC-135225],15.74%
14,CCCN(CC1CC1)c1nc(C)nc2c(-c3ccccc3)cc(C)cc12 [TCMDC-138123],91.17%
15,CN(Cc1ccccc1)C1CCCN(c2cc(NC(=O)c3ccc(F)cc3)ccn2)C1 (stereo not shown) [TCMDC-135021],-22.03%
16,Cc1cccc2nc(-c3ccc(-c4cccc(NC(=O)NCc5cccc(F)c5)c4)s3)[nH]c12 [TCMDC-133285],-13.08%
17,Cc1cc(NN=Cc2cccc(Cl)c2)c2ccccc2n1 [TCMDC-142060],-14.77%
18,O=C(Nc1ccc2c(c1)CCN2C1CCN(Cc2csc3ccccc23)C1)c1ccco1 (stereo not shown) [TCMDC-135069],39.32%
19,O=C(/C=C/c1ccc(Cl)cc1Cl)NC1CCC(CN2CCC(c3c[nH]c4ccccc34)CC2)CC1 (stereo not shown) [TCMDC-139704],-6.512%
20,Nc1nc2c(c(=O)[nH]1)CN(S(=O)(=O)c1ccc(C(=O)N[C@@H](CCC(=O)O)C(=O)O)cc1)CC2 [TCMDC-137681],-6.076%
21,O=C(NCCCCN1CCC(c2ccc3ccccc3c2O)CC1)c1ccc(-c2ccc(Cl)cc2)cc1 [TCMDC-138663],108.9%
22,C[C@H](Nc1nc(C(Oc2ccccc2)c2ccccc2)nc2[nH]ncc12)c1ccccc1 (stereo partly shown) [TCMDC-136553],53.92%
